Screens: PubChem, The Scripps Research Institute Molecular Screening Center
An excerpt weighted towards active compounds, which were near 3.5% of everything screened.
MITF inh = blocks human microphthalmia-associated transcription factor. AlphaScreen MITF homodimerization, bead proximity signal. inhibition, % at 2.6 µM. 0.91% of 650,000 active. O75030; in the data active means inhibition above about 50%
GPR151 ag = activates the human receptor GPR151; Q8TDV0; PathHunter beta-arrestin GPR151 cells, luminescence; activation, % at 11.2 µM; 1% of 650,000 active; AID 1508602; in the data active means activation above about 4.9%
Target sequence (Q8TDV0 whole entry, looked up): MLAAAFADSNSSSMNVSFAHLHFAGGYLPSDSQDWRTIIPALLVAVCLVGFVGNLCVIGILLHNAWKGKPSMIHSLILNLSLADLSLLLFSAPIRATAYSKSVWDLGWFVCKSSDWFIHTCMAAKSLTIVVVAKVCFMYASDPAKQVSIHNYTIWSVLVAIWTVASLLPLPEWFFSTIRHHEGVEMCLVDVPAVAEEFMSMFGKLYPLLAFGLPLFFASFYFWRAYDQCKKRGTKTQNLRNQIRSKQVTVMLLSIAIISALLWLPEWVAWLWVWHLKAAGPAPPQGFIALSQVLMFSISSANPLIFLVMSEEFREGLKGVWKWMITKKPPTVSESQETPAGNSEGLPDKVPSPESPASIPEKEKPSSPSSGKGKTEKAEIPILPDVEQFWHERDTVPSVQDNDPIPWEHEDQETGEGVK
FBW7 act = human FBW7 E3 ligase activation, primary screen. 0.13% of 650,000 active. AlphaScreen FBW7–phospho-cyclin E peptide binding, activator screen. normalized activity (activation), % at 26.1 µM. Q969H0; in the data active means normalized activity above about 1.9%;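 further: purified mutant Fbw7 with reduced substrate affinity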
TEAD-YAP inh = TEAD-YAP interaction inhibition; HEK-TIYL cells, TEAD-Gal4/YAP UAS-luciferase luminescence; inhibition, % at 9.12 µM; 1.4% of 640,000 active; in the data active means inhibition above about 32%
GPR151 confirm = human GPR151 activation, confirmation screen; shares compounds with GPR151 ag; GPR151 PathHunter beta-arrestin cells, luminescence, 90 min; % of EA-reagent control over plate median; activation, % at 11.2 µM; 6,700 tested, under 10 active; AID 1508609;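 active means mean percent activation across replicates above the confirmation screen cutoff of 4.91%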
GPR119 ag = activates human GPR119 in a GPR151 counter-screen. GPR119 PathHunter beta-arrestin cells, luminescence, 90 min; 0 = compound-well median, 100 = enzyme-acceptor control. activation, % at 11.2 µM. shares compounds with GPR151 ag. 0.3% of 6,700 active;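 active means mean percent activation in the counterscreen above 29.09%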;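 further: counterscreen on off-target GPR119 to flag nonselective hits from the GPR151 activator screen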
Large screens that a line does not name were inactive (follow-up assays come after a bar, where shown); ! = a repeat was not active.

COc1ccc(-c2cn3cccnc3n2)cc1NC(=O)COc1ccc(Cl)cc1	none
CC(C)C[C@@H]1NC(=O)[C@@H]2C[C@H](NC(=O)Nc3cccc(C(F)(F)F)c3)CN2C1=O	GPR151 ag 12.1 | GPR151 confirm inactive | GPR119 ag inactive
CC(C)n1cnc2c(NCCOc3ccccc3)nc(-c3ccc(C(N)=O)cc3)nc21	none
Cn1c2ccccc2c2c(C(=O)N3CCCC3)cn(C3CCCCC3)c(=O)c21	none
Cc1cccc(C(=O)NCCCN(C)C)c1	GPR151 ag 7.7 | GPR151 confirm inactive | GPR119 ag inactive
N#Cc1cc2cc3c(cc2nc1SCC(=O)Nc1ccc(F)cc1)OCCO3	GPR151 ag 6.2 | GPR151 confirm inactive | GPR119 ag inactive
CCOc1ccccc1C(=O)N(c1ccc(OC)cc1OC)C1C=CS(=O)(=O)C1 (configuration not stated)	none
CCOc1cc(/C=C2/N=C(c3cccc(C)c3)OC2=O)ccc1OS(C)(=O)=O	GPR151 ag 13 | GPR151 confirm inactive | GPR119 ag inactive
CN1CCN(C(=O)c2ccc(-c3nc(NCc4cccc(C(F)(F)F)c4)c4ncn(C5CCCCC5)c4n3)cc2)CC1	GPR151 ag 5.0 | GPR151 confirm inactive | GPR119 ag inactive
CC(=O)Nc1ccc(C(=O)Nc2ccncc2)cc1	none
Cc1ccc(NC(=O)CN2CCN(c3ccccc3)CC2)cc1Br	none
CCOC(=O)c1[nH]c(C)c(C(=O)NCc2ccc(OC)cc2)c1C	none
COc1ccc2[nH]c3c(=O)n(CCCCC(=O)NC(C)C)c(=S)[nH]c3c2c1	none
COc1ccc(CN2CCCCC2)c(OC)c1OC	none
C/C(=N\NC(=O)c1ccc(O)cc1)c1ccc2ccccc2c1	none
COc1ccc(-c2cc(C(=O)NCc3cccnc3)no2)cc1	none
Cc1ccccc1OCCCC(=O)Nc1nc(-c2ccccc2)cs1	GPR151 ag 7.1 | GPR151 confirm inactive | GPR119 ag inactive
COc1cc2nc(CN3CCCCC3)[nH]c(=O)c2cc1OC	none
CC(C)(C)OC(=O)NNC(=O)/C=C/c1cc(Br)ccc1F	GPR151 ag 5.2 | GPR151 confirm inactive | GPR119 ag inactive
Cc1ccc(C2(C(=O)N3CCC4(CC3)NC(=O)c3ccccc3O4)CC2)cc1	GPR151 ag 5.6 | GPR151 confirm inactive | GPR119 ag inactive
CN1CCN(/N=C/C2=C(O)CC(C)(C)CC2=O)CC1	GPR151 ag 8.4 | GPR151 confirm inactive | GPR119 ag inactive
CCOc1ccc(N=Cc2c(O)n(CC)c(=S)[nH]c2=O)cc1	GPR151 ag 6.0 | GPR151 confirm inactive | GPR119 ag inactive
Cc1ccc(S(=O)(=O)Nc2ccccc2C(=O)NCc2ccco2)cc1[N+](=O)[O-]	GPR151 ag 11.4 | GPR151 confirm inactive | GPR119 ag inactive
O=c1[nH]c2ccccc2nc1C(F)(F)C(F)(F)C(F)(F)C(F)F	GPR151 ag 5.5 | GPR151 confirm inactive | GPR119 ag inactive
Cc1ccc(C)c(NC(=O)CCC(=O)Nc2cc(C)ccc2C)c1	none
CCOC(=O)c1ccc(NC(=S)Nc2ccccn2)cc1	GPR151 ag 5.0! | GPR151 confirm inactive | GPR119 ag inactive
CCOC(=O)N1CCc2c(sc(NC(=O)c3ccc(Br)s3)c2C#N)C1	GPR151 ag 9.1 | GPR151 confirm inactive | GPR119 ag inactive
CCn1c(=O)c2ccccc2n2c(SCC(N)=O)nnc12	GPR151 ag 6.3 | GPR151 confirm inactive | GPR119 ag inactive
c1ccc(-c2noc(CCC3CCCC3)n2)cc1	GPR151 ag 12 | GPR151 confirm inactive | GPR119 ag inactive
Cc1cc(-c2ccccc2)nc2cc(C(=O)NCc3cccnc3)nn12	none
COc1ccc(OC)c(/C=C2\NC(=O)N(Cc3ccc(Cl)cc3)C2=O)c1	GPR151 ag 7.9 | GPR151 confirm inactive | GPR119 ag inactive
N#Cc1ccc(Cn2c(-c3ccc(Cl)cc3)noc2=O)cc1	none
O=C(COc1ccc2ccccc2c1)Nc1cccc(C(=O)Nc2ccccc2C(=O)O)c1	none
CCOc1ccc(NC(=O)c2cccnc2)c([N+](=O)[O-])c1	GPR151 ag 5.8, TEAD-YAP inh 46.2 | GPR151 confirm inactive | GPR119 ag inactive
COc1ccc(OC)c(C2CC(=O)c3c([nH]c(C(=O)OCCSC)c3C)C2)c1 (configuration not stated)	none
CSC1=NC(=Nc2cccc(C)c2)C2(CCCC2)N1c1ccc(C)cc1	none
COc1ccc(NC(=O)Cn2nnc(-c3ccccc3C)n2)cc1	none
O=C(NNC(=O)c1cccs1)c1cnccn1	none
NC(=O)CSc1nc2nccnc2c(=O)n1Cc1ccccc1	none
CCCN1C(=S)NC2c3ccccc3OC1(C)C2C (configuration not stated)	GPR151 ag 7.5 | GPR151 confirm inactive | GPR119 ag inactive
COc1ccc(-c2nnc(SCC(=O)Nc3ccc(N4CCOCC4)cc3)o2)cc1	GPR151 ag 6.1 | GPR151 confirm inactive | GPR119 ag inactive
COc1ccc(OC)c(-n2c(C)cn3c4c(=O)n(C)c(=O)n(C)c4nc23)c1	none
CCOCCOC(=O)C1=C(C)Nc2ccc(C)cc2S1	GPR151 ag 13 | GPR151 confirm inactive | GPR119 ag inactive
O=C1NC(=Nc2ccc(F)cc2)S/C1=C\c1ccco1	none
CCOc1ccc2cc(C#N)c(SCC(=O)NC(C)(C)C)nc2c1	GPR151 ag 7.0 | GPR151 confirm inactive | GPR119 ag inactive
O=C(Nc1cccc(Oc2ccc(C(=O)O)c(C(=O)O)c2)c1)c1ccc(-c2ccccc2)cc1	GPR151 ag 6.9 | GPR151 confirm inactive | GPR119 ag inactive
CCn1c(SCC(N)=O)nc2ccc(Br)cc2c1=O	GPR151 ag 5.4 | GPR151 confirm inactive | GPR119 ag inactive
COCC(C)N=C1NN=C(c2ccc(O)cc2O)CS1 (configuration not stated)	none
CC1CCCN(C(=O)CN(C)S(=O)(=O)c2cc3c(cc2Cl)NC(=O)CO3)C1 (configuration not stated)	none
Cc1ccc(Nc2ccc3nonc3c2[N+](=O)[O-])cc1C	none
Cc1ccc(CN2C(=O)CSc3ccc(NC(=O)Nc4nc(C)cc(C)n4)cc32)cc1	GPR151 ag 7.4 | GPR151 confirm inactive | GPR119 ag inactive
CC(=O)N1CCc2c(sc(NC(=O)c3ccccc3Cl)c2C#N)C1	none
